The panel holds about 83,000 compounds, 20% with a hit somewhere; the sample as a whole holds those more often.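 Step 1: grow cells in 96-well plates. Step 2: add test compound at a single concentration. Step 3: incubate 48 h. Step 4: record percent growth.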 A number with no mark means an inactive call. Active and inactive are the calls of the source. How the source made its calls: active means growth percent below 10; inactive means the rest.

The assay relates to 786-0 renal. Kind of assay: NCI-60 one-dose screen, 48 h (100 = growth as untreated, 0 = no growth, -100 = all killed). The following applies: 10 µM unless noted.
On to `CCN(CC)c1ccc(\C=N/N=C(N)/C(N)=N\N=C/c2ccc(N(CC)CC)cc2)cc1`, for which the growth is 113%.
As for `CSc1nc2ccccc2cc1/C=C1/C=C(c2ccccc2)NC1=O`, the figure is 93.2%; as for `Cn1cc(-c2ccc3nc(-c4ccc(CC(=O)ONc5cc(C(C)(C)C)on5)cc4)cnc3c2)cn1`, 23.1%.
As for `Nc1ncnc2c1C(c1ccccc1)c1ccc3ccccc3c1O2` (stereo unspecified), the figure is 89.7%; as for `N#Cc1nc(-c2ccc(F)cc2)oc1S(=O)(=O)N1CCOCC1`, 87.6%.
In the case of `O=C(CSc1nc2sc3c(c2c(=O)n1-c1ccccc1)CCCCC3)N/N=C/c1cccc([N+](=O)[O-])c1`, the growth is 80.7%.
Turning to `O=C(Nc1cccc(Cl)c1)Nc1cccc(Cn2c(=O)[nH]c3ccc(Oc4ncccn4)cc3c2=O)c1`, the growth was 71.4%.
As to `CCOC(=O)Cc1cnc(N/N=C(\C)c2cc3ccccc3o2)s1`, the growth was 97.3%.
With `COC1/C=C/OC2(C)Oc3c(C)c(O)c4c(O)c(c(/C=N/Nc5ccc([N+](=O)[O-])cc5[N+](=O)[O-])c(O)c4c3C2=O)NC(=O)C(C)=C/C=C/C(C)C(O)C(C)C(O)C(C)C(OC(C)=O)C1C` (stereo unspecified), the growth was 24.4%.
As for `COC(=O)CC[C@@H]1O[C@@H](c2cccc(C(F)(F)F)c2)[C@@H](O)[C@H]1O`, the figure is 103%; as for `COc1ccc(/C=N/NC(=O)c2ccc(-n3cc(-c4ccccc4)nn3)cc2)cc1OC`, 98.1%; as for `COC(=O)c1c2c(c(C)[n+]([O-])c1C)C(=O)C(NCc1cccc(OC)c1)=CC2=O`, 54.3%.
For `Nc1n[nH]c2cccc(C#Cc3cccc(C(=O)Nc4cc(C(F)(F)F)cc(C(F)(F)F)c4)c3)c12`, the growth was 103%.
As for `OB1OCc2cc(/C=C/c3cccc(C(F)(F)F)c3)ccc21`, the figure is -27.2% (active); as for `CNC(=O)c1[nH]cc(-c2ccc(OC)cc2)c1-c1cc(OC)c2c(c1OC)OCO2`, 96.7%; as for `COc1ccc(-c2cc(-c3ccc(Cl)cc3)c(C#N)c(=O)n2Cc2ccc(C(=O)Nc3ccccc3N)cc2)cc1`, 90.3%.
On to `CC1CCc2c(C(=O)Nc3ncc(Cc4cccc([N+](=O)[O-])c4)s3)csc2C1` (stereo unspecified), for which the growth is 30.1%.
`N#Cc1nc(-c2ccc(Cl)cc2)oc1S(=O)(=O)N1CCN(c2ccc(F)cc2)CC1`: the growth was 99.5%.
As for `COc1c(B(O)O)cccc1-c1nc2c(F)cc3[nH]ncc3c2c2c1CCCC2`, the figure is 0.342% (active).
The figure for `O=S(=O)(NCCNc1nccc(-c2c(-c3ccc(F)c(O)c3)nc3sccn23)n1)c1ccc(O)cc1` is 49.6%; for `CCOC(=O)C(=O)C(C(=O)OCC)c1ccccc1` (stereo unspecified) it is 93.3%; for `COc1ccc(C(=O)/C=C/c2c(C(F)(F)F)nc3ccccn23)cc1OC` it is 10.3%.
For `CC(=O)O[C@H]1CC2CCC3C(CC[C@@]4(C)C3C[C@H]([N+]3(C)CCCCC3)[C@@H]4OC(C)=O)[C@@]2(C)C[C@@H]1N1CCCCC1` (stereo partly specified), the growth is 106%.
The figure for `O=C1c2ccc3c4c5ccc(c24)C(=O)N1CCCOCCCCOCCCNCc1ccc(cc1)CNCCCOCCCCOCCCN(C3=O)C5=O` is -6.67% (active); for `CC(O)(c1ccccc1)C(c1ccccc1)C1CCCCN1` (stereo unspecified) it is 103%; for `CCCC/C=C/[C@@H]1C[C@H]1CCO` it is 99.5%.
`COc1ccc(OC)c(Nc2nnc(-c3ccc(O)c(OC)c3)o2)c1`: the growth was 36.7%.
As for `N#CC1=C(N)Oc2c(ccc3ccccc23)C1c1ccccc1` (stereo unspecified), the figure is 13.5%; as for `OCCn1cc(-c2nc(-c3c[nH]c4ncccc34)cs2)c2ccccc21`, 95.1%.
The figure for `Cn1cc(-c2csc(-c3cn(C(=O)OC(C)(C)C)c4ccc(Br)cc34)n2)c2ccnc(Cl)c21` is 74.7%.
The figure for `O=S(=O)(c1ccccc1)n1cc2c(c1)-c1nc(Nc3ncccn3)sc1CC2` is 18.3%.

The values above are taken from PubChem BioAssay (NCI).
